Assay outcomes as filed in PubChem BioAssay.
Only a selection was taken, and hits are over-represented in it overall.
HT1080 IDH1KD tx – HT-1080 IDH1 knockdown cell toxicity (counter line). HT-1080 IDH1 knockdown viability, ATP luminescence, 48 h. Potency, µM (titrated, usually from 46.1 µM), inactives show at the top dose activity, negative = toxicity, actives largely listed as cytotoxic. 360,000 tested, 2% active;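 also: potency is read from the fitted curve at half-maximal effect; 0% = DMSO wells and -100% = cell-free medium wells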
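Viability of IDH1-knockdown HT-1080 fibrosarcoma cells was assessed by CellTiter-Glo after 48 h at 37 °C with titrated compound; concentration-effect curves were classified by fit quality and response size.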
IL1B secr inh – inhibitors of inflammasome signaling (IL-1 beta secretion); AID 743279; 360,000 tested, 4.7% active; THP-1 LPS/ATP IL-1B secretion, AlphaLISA, 16 h; hits give low values; activity change, % at 57.5 µM; in the data active = activity change below about -50%; inconclusive = mostly about -30% to -49%
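THP-1 cells pretreated 1 hr with compounds (up to 57.5 uM final), then stimulated with LPS (250 ng/mL final) plus ATP (1.25 mM final); secreted IL-1B measured by AlphaLISA after 16 hr, decreased signal indicating inhibition.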
HT1080-NT tox – kills 2HG-producing HT-1080-NT fibrosarcoma cells; 360,000 tested, 1.6% active; HT-1080-NT fibrosarcoma viability, CellTiter-Glo ATP luminescence, 48 h; Potency, µM (top dose mostly 46.1 µM), for the others: at the highest dose activity, negative = less viability, usual class: cytotoxic;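 also: NT is the 2HG producing partner of a matched IDH1 knockdown line; potency is read from the fitted curve at half-maximal effect; 0% = DMSO-treated cells and -100% = media-only wells without cells; nearly all actives have a fitted effect of over 55% in size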
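Toxicity toward the 2HG-producing NT line was scored as %Activity, normalised to DMSO and no-cell wells, from CellTiter-Glo luminescence after 48 hours' treatment.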
DT40 TDP1 no CPT – qHTS for Inhibitors of human tyrosyl-DNA phosphodiesterase 1 (TDP1): qHTS in cells in absence of CPT. 420,000 tested, 15% active. Potency, µM (titrated, usually from 46.2 µM), without a hit: at the top dose activity change, negative = growth inhibition, hits mostly inhibitors. AID 686978, 2013. DT40 Tdp1-/- hTDP1 cells, no CPT, ATP luminescence, 48 h; also: potency is read from the fitted curve at half-maximal effect; nearly all actives have a fitted effect of over 55% in size
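Readout: luminescence from CellTiter-Glo after 30 min in the dark at RT. Cells: DT40 Tdp1-/- with stable hTDP1, 400/well. Exposure: compounds alone, ≥48 hr, 37 °C.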
ALOX12 inh – ALOX12 (human) lipoxygenase inhibition. 580,000 tested, 1.1% active. AID 1671190. purified 12hLO, xylenol orange hydroperoxide absorbance. Potency, µM (series often up to 108 µM), for inactives: top-dose activity change, negative = inhibition, most hits filed as inhibitors. P18054; also: potency is read from the fitted curve at half-maximal effect
Target sequence (P18054 whole entry, looked up): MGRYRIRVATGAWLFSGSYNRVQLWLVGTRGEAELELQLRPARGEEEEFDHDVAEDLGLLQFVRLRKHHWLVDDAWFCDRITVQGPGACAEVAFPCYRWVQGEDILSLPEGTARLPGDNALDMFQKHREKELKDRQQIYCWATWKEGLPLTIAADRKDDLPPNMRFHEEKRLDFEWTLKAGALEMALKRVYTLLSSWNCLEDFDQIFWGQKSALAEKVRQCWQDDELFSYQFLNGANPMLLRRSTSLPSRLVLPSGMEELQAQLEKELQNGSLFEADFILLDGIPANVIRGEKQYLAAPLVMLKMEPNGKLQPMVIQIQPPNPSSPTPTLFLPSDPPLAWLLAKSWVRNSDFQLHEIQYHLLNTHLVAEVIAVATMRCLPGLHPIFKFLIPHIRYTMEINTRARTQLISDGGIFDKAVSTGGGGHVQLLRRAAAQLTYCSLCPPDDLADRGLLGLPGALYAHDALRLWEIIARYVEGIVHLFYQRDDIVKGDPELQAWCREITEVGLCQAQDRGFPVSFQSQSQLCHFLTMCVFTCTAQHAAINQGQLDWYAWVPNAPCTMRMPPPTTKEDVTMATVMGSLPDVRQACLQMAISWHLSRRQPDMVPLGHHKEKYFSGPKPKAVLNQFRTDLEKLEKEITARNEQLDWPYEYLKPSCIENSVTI
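Purified human 12hLO (150 nM final) in 25 mM Hepes, 0.01% Triton X-100, pH 7.0 was preincubated 15 min at room temperature with compound. Then 40 uM arachidonic acid was added, 30 min. Hydroperoxide was read by Fe-XO absorbance ratio 573/405 nm.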
TDP1 cell CPT – DT40-hTDP1 cell growth loss with CPT; chicken DT40 Tdp1-/-;hTDP1 cells + 20 nM CPT, ATP luminescence, 48 h; Potency, µM (doses to about 46.2 µM), for inactives: at the top dose activity change, negative = growth inhibition, actives largely listed as inhibitors; 420,000 tested, 12% active; also: potency is read from the fitted curve at half-maximal effect; nearly all actives have a fitted effect of over 55% in size
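Chicken DT40 Tdp1-/- cells complemented with human TDP1, 400 cells/well, exposed to compounds plus 20 nM camptothecin for at least 48 h at 37 C; viability read as ATP content by CellTiter-Glo luminescence.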
An asterisk follows results filed as active; [ ] = another dose, or the depositor's remark. Unless noted, calls follow the shape of the dose curve; as a rule, active = well fitted curve in the direction sought with a large enough effect; inconclusive = small, poorly fitted or top-dose-only effect, or another doubt; inactive = no such curve, though single readings can be large; an effect the other way counts as inactive or inconclusive. Unless noted, % is scaled to controls: 0 for no effect and ±100 for the full control effect.

What do the screens show for `Cc1ccc(NC(=O)C2CCN(c3cc(C(F)(F)F)ncn3)CC2)cc1`?
ALOX12 inh: 2.3%

How did CC(C)(C)OC(=O)C[C@H]1C/C=C\C[C@H](CC(=O)N[C@H](CO)Cc2ccccc2)C(=O)N[C@H](C(C)(C)C)COC1=O do in these assays?
HT1080 IDH1KD tx: 0.9%; IL1B secr inh: -5.5; HT1080-NT tox: 27.5%; DT40 TDP1 no CPT: inconclusive; ALOX12 inh: 16.0%; TDP1 cell CPT: inconclusive

What do the screens show for `CCn1cc(S(=O)(=O)N2CCC(c3noc(-c4cnccn4)n3)C2)cn1` (stereo unspecified)?
ALOX12 inh: 25.4%

How did Cc1cc(C)cc(Oc2nc(C(F)(F)F)nc3ccccc23)c1 do in these assays?
HT1080 IDH1KD tx: inconclusive; IL1B secr inh: 12.2; HT1080-NT tox: inconclusive; DT40 TDP1 no CPT: 20.6µM*; ALOX12 inh: 13.9%; TDP1 cell CPT: 18.4µM*

Results for CCCCNC(=S)Nc1ccc(SC(F)F)cc1 ?
HT1080 IDH1KD tx: inconclusive; IL1B secr inh: -105.0*; HT1080-NT tox: inconclusive; DT40 TDP1 no CPT: inconclusive; ALOX12 inh: inconclusive; TDP1 cell CPT: -12.3%

How did CCCCCCNCCN1CCOCC1 do in these assays?
ALOX12 inh: 34.2%

How did CC(=O)Nc1ccc(NC(=O)C2(C)Cc3c(-c4ccccc4)ccnc3O2)cc1 (stereo unspecified) do in these assays?
HT1080 IDH1KD tx: 6.7%; IL1B secr inh: -9.9; HT1080-NT tox: inconclusive; DT40 TDP1 no CPT: -27.9%; ALOX12 inh: -11.3%; TDP1 cell CPT: inconclusive

Results for COc1ccc(CC(=O)Nc2cccc(S(=O)(=O)N3CCOCC3)c2)cc1OC ?
HT1080 IDH1KD tx: -15.3%; IL1B secr inh: -14.2; HT1080-NT tox: -13.8%; DT40 TDP1 no CPT: inconclusive; ALOX12 inh: 210.8%; TDP1 cell CPT: inconclusive

How did Cc1cccc(N2CCN(C(=O)c3noc4c3CCCCC4)CC2)c1C do in these assays?
DT40 TDP1 no CPT: -50.7%; ALOX12 inh: -18.4%; TDP1 cell CPT: inconclusive

What do the screens show for `Cc1ccc(N=C2C(=O)Nc3ccccc32)cc1C`?
HT1080 IDH1KD tx: 7.2%; IL1B secr inh: -8.5; HT1080-NT tox: 0.9%; DT40 TDP1 no CPT: 6.8%; ALOX12 inh: 0.0%; TDP1 cell CPT: 7.8%

How did COc1ccc(-n2nc([N+](=O)[O-])c(=NCc3ccco3)n2O)cc1 do in these assays?
HT1080 IDH1KD tx: 3.6%; IL1B secr inh: 1.2; HT1080-NT tox: 9.0%; DT40 TDP1 no CPT: -24.2%; ALOX12 inh: 0.5%; TDP1 cell CPT: 6.6%

What do the screens show for `O=C(Cc1ccc(F)cc1)NCCc1csc(-c2ccc(C(F)(F)F)cc2)n1`?
ALOX12 inh: -18.4%

Results for COCCn1c(SCc2nc(N)nc(Nc3ccccc3C)n2)nc2ccccc2c1=O ?
HT1080 IDH1KD tx: 4.3%; IL1B secr inh: -9.4; HT1080-NT tox: -18.5%; DT40 TDP1 no CPT: inconclusive; ALOX12 inh: -17.5%; TDP1 cell CPT: inconclusive

What do the screens show for `CCC(C)S(=O)(=O)c1oc(-c2ccc(F)cc2)nc1S(=O)(=O)c1ccc(F)cc1` (stereo unspecified)?
DT40 TDP1 no CPT: 1.03µM*; ALOX12 inh: -13.6%; TDP1 cell CPT: 0.581µM*

What do the screens show for `COc1ccc(N(C)C(=O)c2ccc3ccccc3n2)cc1OC`?
ALOX12 inh: 3.7%

How did Cc1cc(C)cc(NC(=O)c2ncoc2-c2cccs2)c1 do in these assays?
ALOX12 inh: -5.7%

Results for CC(=O)Nc1cccc(-c2ccnc3c2CC(C)(C(=O)Nc2cccc(Oc4ccccc4)c2)O3)c1 (stereo unspecified) ?
HT1080 IDH1KD tx: inconclusive; IL1B secr inh: -19.5; HT1080-NT tox: inconclusive; DT40 TDP1 no CPT: 20.6µM*; ALOX12 inh: inconclusive; TDP1 cell CPT: 16.4µM*

How did O=C1NC2(CCCC2)C(=O)N1Cc1coc(-c2cccs2)n1 do in these assays?
ALOX12 inh: 25.4%

Results for Cc1ccc(N=Nc2ccc(C)cc2NC(=O)Nc2ccccc2F)cc1 ?
HT1080 IDH1KD tx: 5.4%; IL1B secr inh: 7.3; HT1080-NT tox: -0.6%; DT40 TDP1 no CPT: 20.6µM*; ALOX12 inh: 16.0%; TDP1 cell CPT: inconclusive

How did CC1CCc2c(sc(NC(=O)c3ccccc3)c2C(=O)Nc2ccccc2)C1 (stereo unspecified) do in these assays?
DT40 TDP1 no CPT: 20.6µM*; ALOX12 inh: 0.0%; TDP1 cell CPT: 9.2µM*

Results for Cc1ccc(/C=N/NC(=O)c2c(C)nc3ccc(Br)cn23)cc1 ?
HT1080 IDH1KD tx: 0.581µM*; IL1B secr inh: 71.3; HT1080-NT tox: 1.3µM*; DT40 TDP1 no CPT: 0.581µM*; ALOX12 inh: -4.7%; TDP1 cell CPT: 0.731µM*

Results for Cc1ccc(C)c(-c2cc(C)ncc2C)c1 ?
ALOX12 inh: 3.5%

Results for CCn1c(=N)n(CCOc2ccc(Br)cc2)c2ccccc21 ?
DT40 TDP1 no CPT: 5.17µM*; ALOX12 inh: inconclusive; TDP1 cell CPT: 5.8µM*

How did O=C(Nc1ccc(F)c(Cl)c1)c1cc(C2CCCCN2C(=O)CCc2ccccc2)on1 (stereo unspecified) do in these assays?
HT1080 IDH1KD tx: -15.3%; IL1B secr inh: -19.5; HT1080-NT tox: -1.5%; DT40 TDP1 no CPT: inconclusive; ALOX12 inh: -44.2%; TDP1 cell CPT: 14.6µM*

Results for CCOC(=O)c1cccc(COC(=O)c2cccc(-c3nnc(-c4ccccc4)o3)c2)c1 ?
HT1080 IDH1KD tx: 12.0%; IL1B secr inh: -10.0; HT1080-NT tox: 12.5%; DT40 TDP1 no CPT: 16.4µM*; ALOX12 inh: -10.7%; TDP1 cell CPT: 25.9µM*

How did COC(=O)[C@@]1(Cc2ccc(F)cc2)[C@H]2c3cc(C(=O)N(C)C)n(Cc4cc(C)n(C)n4)c3C[C@H]2CN1C(=O)c1ccccc1 do in these assays?
HT1080 IDH1KD tx: -8.0%; IL1B secr inh: -11.8; HT1080-NT tox: -17.6%; DT40 TDP1 no CPT: inconclusive; ALOX12 inh: 5.1%; TDP1 cell CPT: inconclusive

How did O=C1c2ccccc2NC(c2ccc(-c3ccc(C(F)(F)F)cc3)o2)N1O (stereo unspecified) do in these assays?
ALOX12 inh: 28.2µM*

What do the screens show for `CCc1n[nH]c2c1/C(=N\O)CC(C)(C)C2`?
HT1080 IDH1KD tx: 8.8%; IL1B secr inh: 0.8; HT1080-NT tox: 3.3%; DT40 TDP1 no CPT: -4.1%; ALOX12 inh: -7.2%; TDP1 cell CPT: 2.0%

Results for CC(=O)Nc1cccc(-c2ccnc3c2CC(C)(C(=O)Nc2ccccc2)O3)c1 (stereo unspecified) ?
HT1080 IDH1KD tx: 0.0%; IL1B secr inh: -21.6; HT1080-NT tox: -14.2%; DT40 TDP1 no CPT: inconclusive; ALOX12 inh: -0.3%; TDP1 cell CPT: -29.6%

Results for CCN(C(=O)CCN1C(=O)/C(=C/c2ccccc2)SC1=S)C1CCS(=O)(=O)C1 (stereo unspecified) ?
HT1080 IDH1KD tx: inconclusive; IL1B secr inh: -82.8*; HT1080-NT tox: inconclusive; DT40 TDP1 no CPT: inconclusive; ALOX12 inh: 5.0%; TDP1 cell CPT: 18.4µM*
